From PubChem BioAssay
proKLK7 act: proKLK7 zymogen activators, primary screen, biochemical, fluorescence intensity | Kallikrein-7 (Homo sapiens), P49862 | purified proKLK7, EDANS-DABCYL substrate fluorescence; 100% is mature enzyme control, 0% vehicle | activation, % at 7 µM | 0.9% of 370,000 active | AID 652039, 2013;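 active = activation above the mean of all tested compounds plus 3 SD, computed per campaign excluding outliers beyond control limits, cut at about 13% in these data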
Target sequence (P49862 whole entry, looked up): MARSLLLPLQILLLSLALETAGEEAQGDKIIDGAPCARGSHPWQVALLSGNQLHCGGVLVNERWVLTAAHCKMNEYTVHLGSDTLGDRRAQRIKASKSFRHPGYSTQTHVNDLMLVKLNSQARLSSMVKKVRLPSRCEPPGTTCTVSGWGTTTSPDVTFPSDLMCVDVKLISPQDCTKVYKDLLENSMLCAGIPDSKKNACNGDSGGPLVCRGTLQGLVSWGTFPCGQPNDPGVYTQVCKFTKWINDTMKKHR
SMARCA2 activ: SMARCA2 (BRM) function activators, primary screen, cell-based, luminescence, high throughput. MG213 cells, MMTV-luciferase reporter, dexamethasone, overnight. activation, % at 9.1 µM. 1% of 370,000 active; in the data active = activation above about 7.8%
MsrA inhibitor: bovine MsrA enzyme inhibitors, primary screen, biochemical, absorbance, HTS. Methionine sulfoxide reductase A (Bos taurus). purified bovine MsrA, absorbance read-out. inhibition, % at 15.5 µM. 0.75% of 360,000 active. AID 651718, 2012; in the data active = inhibition above about 4.5%
bovine MsrA act: bovine MsrA enzyme activators, primary screen, biochemical, absorbance, HTS; Methionine sulfoxide reductase A (Bos taurus); purified bovine MsrA, absorbance read-out; activation, % at 10.6 µM; 0.3% of 360,000 active; in the data active = activation above about 7.5%
SMARCA2 conf: SMARCA2 (BRM) function activators, confirmation, cell-based, luminescence, triplicate. shares compounds with SMARCA2 activ. MG213 cells, MMTV-luciferase with dexamethasone, overnight; MG213 cells expressing E1A, Rb sequestered; DMSO wells 0%, reference activator 100%. activation, % at 9.1 µM. 30% of 3,500 active. AID 652260, 2013;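 active = activation above its plate's cutoff, the mean activation of tested wells plus 3 SD, cut at about 7.9% in these data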
GAL4-VP16 Luc: GAL4-VP16 luciferase reporter activation, counter-screen for SMARCA2 (BRM) activator project, cell-based, pG5luc, luminescence, high throughput | shares compounds with SMARCA2 activ | HEK293 GAL4-VP16 pG5luc reporter; scaled: DMSO wells 0%, SAHA wells 100% | activation, % at 9.1 µM | 41% of 3,500 active;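 active = activation above the solvent-only control well mean plus 3 SD, averaged across control plates, cut at about 5.2% in these data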
Large screens that a line does not name were inactive (follow-up assays come after a bar, where shown). Most compounds without a hit are left out; they make up all but 2.8% or so of the library.

CCN(C[C@H]1N[C@@](Cc2ccccc2)(C(=O)OC)[C@H]2C(=O)N(Cc3ccccc3)C(=O)[C@@H]12)S(=O)(=O)c1ccc(C)cc1	SMARCA2 activ 10.2 | SMARCA2 conf inactive | GAL4-VP16 Luc inactive
O=C1c2ccccc2NC(c2ccccc2Br)N1CCCN1CCOCC1 (configuration not stated)	SMARCA2 activ 8.1 | SMARCA2 conf inactive | GAL4-VP16 Luc inactive
Nc1ccnc(Oc2ccc(F)cc2)c1	SMARCA2 activ 18 | SMARCA2 conf inactive | GAL4-VP16 Luc inactive
O=C(NCc1ccccc1)C1(C(=O)C2CC2)CC(c2ccccn2)=NO1 (configuration not stated)	none (no result: MsrA inhibitor, bovine MsrA act)
COc1ccc(CN2CCC[C@]3(N[C@H](c4ccc(C)cc4)[C@@H]4C(=O)N(C)C(=O)[C@@H]43)C2=O)cc1	none
COc1ccc(N2CCN(C(=O)c3ccc(Cl)c(S(=O)(=O)N4CCOCC4)c3)CC2)cc1	none
CCn1c(SCC(=O)NN=Cc2cc(OC)ccc2OC)nnc1-c1ccc(OC)cc1	none (no result: MsrA inhibitor, bovine MsrA act)
Cc1cccn2c(=O)c3cc(C(=O)N4c5ccccc5CC4C)n(C)c3nc12 (configuration not stated)	none
COc1ccc(COC(=O)CCc2cc(OC)c(OC)c(OC)c2)cc1F	none
O=C(Nc1ccc(Br)cn1)c1ccc2ccccc2c1	SMARCA2 activ 9.3 | SMARCA2 conf 12 | GAL4-VP16 Luc 14
CC(=O)C1=C(O)C(=Cc2ccccc2)OC1=O	none
C/C(=N/NC(=O)c1ccco1)c1ccc(NC(=O)c2ccc(Br)o2)cc1	SMARCA2 activ 9.5 | SMARCA2 conf inactive | GAL4-VP16 Luc 9.7
S=C(NCCCN1CCOCC1)Nc1ccc(-c2nc3ccccc3[nH]2)cc1	none
CCCCn1nnnc1C(c1cc2ccccc2o1)N(C)Cc1ccc(Cl)cc1 (configuration not stated)	none
C/C(=N\Nc1nccnc1Cl)c1ccc(F)cc1	SMARCA2 activ 8.9 | SMARCA2 conf 10 | GAL4-VP16 Luc 12
CC1(C(=O)NC2CCCCCC2)CCN1C(=O)C1(c2ccccc2)CC1 (configuration not stated)	none
CCOc1ccc(/C=N/N(C)c2ccccc2)cc1OC	SMARCA2 activ 8.5 | SMARCA2 conf 8.1 | GAL4-VP16 Luc 12
COc1ccc(C2=Nn3c(nnc3-c3ccco3)SC2)cc1OC	SMARCA2 activ 8.2 | SMARCA2 conf 13 | GAL4-VP16 Luc 9.2
CC(=O)Oc1ccc(/C=C(\NC(=O)c2ccco2)C(=O)Nc2ccc(C(C)=O)cc2)cc1	none
CC(C)(C)OC(=O)N/N=C/c1ccc(Br)cc1	SMARCA2 activ 8.2 | SMARCA2 conf 8.3 | GAL4-VP16 Luc 10
COc1ccc(OCC(=O)N/N=C(\C)CC(=O)Nc2ccc(OC)cc2[N+](=O)[O-])cc1	SMARCA2 activ 8.7 | SMARCA2 conf inactive | GAL4-VP16 Luc inactive
CC(=O)Nc1ccc(-c2nc3c(C)cccc3[nH]2)cc1	SMARCA2 activ 13 | SMARCA2 conf 20 | GAL4-VP16 Luc 17
CCC1CCCCN1Cc1nc2ccccc2c(=O)n1CC(C)=O (configuration not stated)	none
NC(=O)c1ccc(NC(=O)COC(=O)CCN2C(=O)c3ccccc3C2=O)cc1	none
O=c1c2c(nc3cc(-c4ccc(F)cc4)[nH]n13)CCC2	SMARCA2 activ 12 | SMARCA2 conf 13 | GAL4-VP16 Luc 12
Cc1cccc(C)c1NC(=O)c1c[nH]c2ccccc12	SMARCA2 activ 13.4 | SMARCA2 conf 8.7 | GAL4-VP16 Luc 9.4
COc1ccc(Nc2ncnc3ccccc23)c(OC)c1	SMARCA2 activ 9.0 | SMARCA2 conf inactive | GAL4-VP16 Luc inactive
Cn1c(N)c(C(=O)COC(=O)C2Cc3ccccc3CN2S(C)(=O)=O)c(=O)n(C)c1=O (configuration not stated)	SMARCA2 activ 8.4 | SMARCA2 conf inactive | GAL4-VP16 Luc inactive
COc1ccc(CN(CCN2CCOCC2)C(=O)c2cccc(F)c2F)cc1OC	none (no result: MsrA inhibitor, bovine MsrA act)
O=C(Nc1ccc(-c2cn3c(n2)SCC3)cc1)c1ccco1	SMARCA2 activ 14 | SMARCA2 conf inactive | GAL4-VP16 Luc 10
CN1CCC(=NNC(=O)C(=O)Nc2ccccc2)CC1	SMARCA2 activ 8.2 | SMARCA2 conf inactive | GAL4-VP16 Luc inactive
CCc1cccc2c(C(=O)COC(=O)c3ccc([N+](=O)[O-])s3)c[nH]c12	none
NC(=NCc1ccccc1)NN=Cc1ccnc2ccccc12	none
